# Screen size: about 330,000 compounds; about 5,800 (1.8%) were called active. The sample as a whole holds a higher share of actives than the screen did. Values without a mark were called inactive.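 The calls were made as follows: active = inhibition above about 50% at the single tested dose (limit read from the data); inactive = the rest.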
# Target: Sentrin-specific protease 6 (Homo sapiens) (UniProt Q9GZR1)
# Experiment: inhibition of human SENP6 catalytic domain – biochemical, luminescence, uHTS, primary screen (AID 2599);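 also: plate controls were DMSO wells with enzyme for no effect and DMSO wells lacking enzyme for full effect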
# Details: Recombinant SENP6 catalytic domain, aminoluciferin luminescence; at 10 µM; stronger effect = higher value
# Sequence of Sentrin-specific protease 6 (Homo sapiens) (Q9GZR1 628-1112 limits assumed): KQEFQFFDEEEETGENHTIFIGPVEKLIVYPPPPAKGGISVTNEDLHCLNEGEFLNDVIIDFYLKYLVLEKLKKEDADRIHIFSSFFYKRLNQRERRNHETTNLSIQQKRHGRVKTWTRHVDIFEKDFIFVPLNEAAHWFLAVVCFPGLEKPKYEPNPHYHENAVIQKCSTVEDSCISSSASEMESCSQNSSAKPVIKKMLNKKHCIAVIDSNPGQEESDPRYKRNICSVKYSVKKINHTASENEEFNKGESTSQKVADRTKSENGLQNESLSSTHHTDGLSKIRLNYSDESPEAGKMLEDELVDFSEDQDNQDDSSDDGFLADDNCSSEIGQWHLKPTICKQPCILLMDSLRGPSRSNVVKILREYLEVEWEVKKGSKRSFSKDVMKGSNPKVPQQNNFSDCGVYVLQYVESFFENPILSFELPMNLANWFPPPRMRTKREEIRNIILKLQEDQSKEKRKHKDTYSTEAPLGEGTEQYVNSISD
row,SMILES,inhibition
1,CC(OC(=O)CN1C(=O)COc2ccccc21)C(=O)NCc1ccc(F)cc1 (stereo not drawn),-3.56%
2,CCOC(=O)N1CCN(c2cc(C)c([N+](=O)[O-])cc2F)CC1,-3.66%
3,CC(C)CCNC(=O)c1ccc2c(Cl)c3c(nc2c1)CCC3,76.2% (active)
4,O=C(O)c1ccc(/C=C2\SC(=S)N(NC(=O)c3ccc(Br)cc3)C2=O)cc1,-7.64%
5,COc1cccc(Nc2nc(N)c([N+](=O)[O-])c(NCc3ccco3)n2)c1,-15.6%
6,C/C(=N\NC(=O)CC(C)C)c1c(C(F)(F)F)[nH]n(-c2nc3ccccc3s2)c1=O,98% (active)
7,CCCC1NC(=O)NC(C)=C1C(=O)OCC (stereo not drawn),-6.49%
8,N#CCc1c(C#N)c(N)nc(N2CCCC2)c1C#N,-5.83%
9,Cc1sc(NC(=O)c2ccc3ncsc3c2)c(C(N)=O)c1C,71.4% (active)
10,CCOC(=O)C(C)n1nc(-c2ccccc2)c2ccccc2c1=O (stereo not drawn),16.8%
11,CCCN(CCc1ccccc1)C1CCc2c(O)cccc2C1 (stereo not drawn),-8.37%
12,C[C@@H]1CN([C@@H](C)CO)C(=O)c2cc(NC(=O)C3CC3)ccc2O[C@H]1CN(C)C,1.75%
13,C/C=C/C=C/C(=O)O,-2.25%
14,S=C(Nc1cccc(Br)c1)N1CCn2cccc2C1c1cccnc1 (stereo not drawn),-5.73%
15,O=C(CC1C(=O)NCCN1Cc1ccc(-c2ccccc2)cc1)NCc1ccncc1 (stereo not drawn),-5.88%
16,C=CCC[C@H](Cc1ccc(F)cc1)C(=O)OC[C@H](C)NC(=O)[C@H](CC=C)CC(=O)N(CCO)Cc1ccccc1,-7.07%
17,c1ccc(CN=C2Nc3ccccc3CS2)nc1,52.5% (active)
18,Cc1cccc(NS(=O)(=O)c2ccc(C)c(C(N)=O)c2)c1,-6.03%
19,O=C(Nc1ccc(-c2ccc3nncn3n2)cc1)C1CCCCC1,-18.8%
20,CCOC(=O)C1(Cc2ccccc2C(F)(F)F)CCN(C(=O)c2cc(C)n(C)n2)CC1,-1.7%
21,CCn1cc(/C=C(\NC(=O)c2cc(OC)c(OC)c(OC)c2)C(=O)N2CCN(C)CC2)c2ccccc21,0.634%

row,SMILES,inhibition
1,Cc1cc(N2CCOCC2)nc(-c2ccc(Br)cc2)n1,-6.76%
2,O=C(CN1CCN(S(=O)(=O)c2cccc(Cl)c2)CC1)N1CCCCC1,-12.8%
3,O=C(COC(=O)c1ccc(F)cc1)Nc1ccc2c(c1)OCO2,-6.02%
4,c1c2c(cc3sc(N4CCCCC4)nc13)OCCO2,7.27%
5,Cc1nn(-c2ccccc2)c2[nH]c(C(F)(F)F)cc(=O)c12,-1.92%
6,OC(CN=c1sc2ccccc2n1CC(O)COc1ccccc1)COc1ccccc1 (stereo not drawn),-0.866%
7,COc1ccc(Nc2nc(-c3ccccc3)cs2)cc1,88.5% (active)
8,O=C(Nc1ccc2c(c1)CCC2)c1cccc(S(=O)(=O)Nc2ccccc2Cl)c1,58.9% (active)
9,Cc1cccc(-n2c(C)cc(/C=N\NC(=O)c3cccs3)c2C)c1,-11.3%
10,COc1ccccc1C(=O)NCCC(=O)NC(C)CCc1ccccc1 (stereo not drawn),-4.44%
11,O=C(COC(=O)c1ccncc1)c1ccccc1,-26.7%
12,C/C(=N/NC(=O)CCc1ccccc1)c1ccco1,12.1%
13,Cc1[nH]n(-c2ccc([N+](=O)[O-])cc2)c(=O)c1C=NCCN1CCN(C(=O)c2ccccc2F)CC1,87% (active)
14,COc1ccc(C(=O)Nc2cccc(NC(=O)c3ccc(OC)cc3OC)n2)c(OC)c1,-18%
15,CCOC(=O)c1ccc(Nc2cc3ccccc3c(=O)[nH]2)cc1,85.9% (active)
16,Brc1ccc(C2CC(c3ccccc3)=Nc3ccccc3N2)cc1 (stereo not drawn),81.3% (active)
17,CC(=O)c1sc(N/N=C\c2ccc(C)cc2)nc1C,23.9%
18,Cc1ccc(NC(=O)CN2CCc3ccccc3C2)cc1,-1.22%
19,Cc1cc(C)nc(NC(=O)c2cccc([N+](=O)[O-])c2)c1,-34.1%
20,Cn1nnnc1SCC(=O)Nc1cccc(S(=O)(=O)N2CCCCC2)c1,-12.9%
21,Cc1ccc(-n2cc3ccc([N+](=O)[O-])cc3n2)cc1,86.9% (active)

row,SMILES,inhibition
1,COc1ccc(N2CCN(C(=O)/C(C#N)=C/c3ccccc3)CC2)cc1,1.08%
2,C=CCN(c1ccc(C(=O)Nc2cc(C)cc(C)c2)cc1)S(C)(=O)=O,7.58%
3,CN(C)c1ccc(NC(=O)CN2C3CCCC2CC(NC(=O)c2ccccc2)C3)cc1 (stereo not drawn),-8.69%
4,O=c1[nH]n(-c2ccc([N+](=O)[O-])cc2)c(=O)c2ccccc12,-18.2%
5,COc1ccccc1N1CCN(C(=O)CCS(=O)(=O)c2ccc3c(c2)NC(=O)C(C)S3)CC1 (stereo not drawn),4.9%
6,COC(=O)[C@]1(Cc2ccccc2)N[C@H](CN(C)S(=O)(=O)c2ccc(OC(F)(F)F)cc2)[C@@H]2C(=O)N(C)C(=O)[C@@H]21,17%
7,CCCN1CC=C2C(C#N)=C(N)C(C#N)(C#N)C(c3cc(OC)ccc3OC)C2C1 (stereo not drawn),0.193%
8,CCn1nccc1C(=O)Nc1ccc(S(=O)(=O)NC23CC4CC(CC(C4)C2)C3)cc1,1.42%
9,COc1ccccc1CCC(=O)OCC(=O)N1CCN(S(=O)(=O)c2ccc(C)cc2C)CC1,-9.38%
10,CN(c1ccccc1)S(=O)(=O)c1cc(C(=O)Nc2nc3ccccc3[nH]2)ccc1Cl,0.946%
11,O=C(NCc1cccnc1)c1cccc(-c2cc3ccccc3oc2=O)c1,-7.83%
12,O=C(NCCCn1ccnc1)c1cc(-c2ccccc2)on1,13.4%
13,COc1ccccc1N=Cc1c(O)c2ccccc2oc1=O,81% (active)
14,COc1cc(/C=C(\C#N)c2nc3c(s2)CC(C)CC3)ccc1O (stereo not drawn),8.39%
15,CCN(CC)c1ccc(/C=N/NC(=O)CNC(=O)c2cccs2)cc1,-14.6%
16,CCCn1nnc(NC(=O)COc2ccc(CC)cc2)n1,1.27%
17,Cc1cc(N=Nc2ccc3ccccc3c2)ccc1O,98% (active)
18,COc1cccc(C(=O)NNC(=O)c2cccc(F)c2)c1,0.598%
19,Cc1ccc(C(=O)c2c(NC(=O)c3ccccc3)sc(C)c2C)cc1,-6.69%
20,O=C(Nc1cccc2ccccc12)c1onc2c1CCCC2,84% (active)
21,COc1ccccc1OCc1nc2ccccc2s1,94.1% (active)

# Source: PubChem BioAssay AID2599 (Sanford-Burnham Center for Chemical Genomics, 2010)
